Giardia killer: Giardia lamblia killing; Giardia lamblia trophozoite viability; 0.15% of 340,000 active; activity change, % at 7.66 µM, hits read low; in the data active means activity change below about -80%; inconclusive means between about -30% and that limit;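 further: parasites exposed to compound for two days anaerobically before the ATP read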
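Viability, read as ATP luminescence: trophozoites at 100 cells/well, compound added, 48 hrs anaerobic at 37 deg C, then 15-30 min room-temperature development before reading.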
RORgamma inh: inhibitors of mouse ROR gamma transcriptional activity | P51450 | Drosophila S2 Gal4-RORgamma UAS-luciferase reporter, 20 h | Potency, µM (top dose mostly 53.6 µM), actives largely listed as inhibitors | 5.4% of 310,000 active | AID 2551; further: nearly all actives have a fitted effect of over 60% in size
Target sequence (P51450 whole entry, looked up, the tested form may be a part): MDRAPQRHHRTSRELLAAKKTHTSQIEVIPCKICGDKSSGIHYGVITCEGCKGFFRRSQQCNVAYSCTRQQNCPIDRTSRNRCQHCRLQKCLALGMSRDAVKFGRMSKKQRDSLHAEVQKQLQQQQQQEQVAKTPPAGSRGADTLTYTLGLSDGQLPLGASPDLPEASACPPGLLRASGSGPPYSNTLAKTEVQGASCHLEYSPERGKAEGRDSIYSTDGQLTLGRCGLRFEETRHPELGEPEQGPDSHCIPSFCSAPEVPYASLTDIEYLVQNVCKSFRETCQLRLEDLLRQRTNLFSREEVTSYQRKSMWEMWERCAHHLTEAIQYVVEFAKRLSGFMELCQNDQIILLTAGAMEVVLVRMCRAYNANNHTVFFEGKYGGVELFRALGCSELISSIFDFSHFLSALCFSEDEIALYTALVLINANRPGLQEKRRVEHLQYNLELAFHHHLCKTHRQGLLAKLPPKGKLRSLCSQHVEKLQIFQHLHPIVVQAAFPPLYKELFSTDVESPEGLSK
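Compounds are pin-transferred onto Drosophila Schneider cells expressing a copper-inducible Gal4–ROR gamma transactivation domain fusion. After 1 hr, copper sulfate is added to 700 uM final; luciferase is read 20 hr later.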
BRCA1 expr up: activators of BRCA1 expression; MCF7-BRCA1-FFLuc reporter, luminescence, 48 h; response scale: scaled: vehicle 0%, 10 µM genistein 100%; Potency, µM (titrated, usually from 46.1 µM), usual class: activators; 1.1% of 380,000 active; AID 624202; further: nearly all actives have a fitted effect of over 80% in size
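MCF7-BRCA1-FFLuc cells, 2000/well in phenol-red-free MEM, attached 2 h then treated 48 h at 37 C. Luciferase luminescence read 15 min after reagent; normalized to genistein maximum activation (10microM) and DMSO, concentration-response fitted.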
Gal4-VP16 FLuc: counter-screen for ROR gamma inhibitors: Gal4-VP16 reporter; Potency, µM (highest dose often 53.6 µM), usual class: inhibitors; Drosophila S2 Gal4-VP16 UAS-luciferase, luminescence, 20 h; AID 2546; 3.5% of 310,000 active;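 further: Gal4-VP16 expression switched on by copper sulfate through the metallothionein promoter; nearly all actives have a fitted effect of over 50% in size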
p53 reactivation: re-activators of mutant p53; H1299 p53-A138V BP100-luciferase reporter, luminescence, 24 h; Potency, µM (doses to about 92.2 µM), most hits filed as activators; 0.063% of 320,000 active; further: nearly all actives have a fitted effect of over 45% in size
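H1299 (p53-null), stable ts p53-A138V + BP100-Luc; 1000 cells/well, Opti-MEM/10% FBS; cpd 4 pt, 1:5; 24 h, 37 deg C, 5% CO2; detection reagent 10 min RT; luminescence.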
ELG1 DNA repair: blocks ELG1-dependent DNA repair in HEK293T cells; Potency, µM (titrated, usually from 46.1 µM), most hits filed as inhibitors; HEK293T ELG1-luciferase reporter, luminescence, 16 h; DNA damage induced by 5-fluorouridine; 2.3% of 330,000 active; further: nearly all actives have a fitted effect of over 55% in size
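Step one: seed 2,000 cells per well. Step two: pin-transfer compound or DMSO alongside 5-fluorouridine. Step three: incubate 16 hr, 37 °C, 5% CO2. Step four: add ONE-Glo, wait 30 min, read luminescence.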
A number is an active result; . = inactive; ? = inconclusive; / = no result shown; ! = not active in a repeat; [ ] = remark or other dose. Hits are enriched below; roughly 7.6% of the tested compounds scored in any of these assays. Unless noted, the call rests on the fitted dose curve; in most records, active means well fitted curve in the direction sought with a large enough effect; inconclusive means small, poorly fitted or top-dose-only effect, or another doubt; inactive means no such curve, though single readings can be large; an effect the other way counts as inactive or inconclusive.

SMILES | Giardia killer | RORgamma inh | BRCA1 expr up | Gal4-VP16 FLuc | p53 reactivation | ELG1 DNA repair
CCN(CC)c1ccc(NC(=O)c2ccco2)cc1 | . | ? | ? | ? | ? | ?
C#CCNC(=O)C1=C[C@H](C(C)(C)C)C[C@H](OCc2ccc(CO)cc2)O1 | . | . | . | . | . | .
COc1cc(/C=N/Nc2nc(Nc3ccccc3)nc(-n3nc(C)cc3C)n2)cc(OC)c1OC | . | 5µM | . | 6.3µM | ? | 1.8µM
COc1ccc(Cc2noc(-c3ccc([N+](=O)[O-])cc3)n2)cc1OC | . | ? | . | . | . | 18µM
CC(=O)Oc1ccc(/C=C2\C=C(c3ccc(C)cc3)OC2=O)cc1 | . | 0.45µM | . | ? | . | .
O=[N+]([O-])c1ccc(-c2nc(C(Cl)Cl)c3ccccc3n2)cc1 | -90.6 | . | . | . | . | 5.17µM
OCCN1CCN(c2ncnc3scc(-c4ccc(F)cc4)c23)CC1 | . | . | . | . | . | ?
COc1ccccc1NC(=O)CSc1n[nH]c(-c2ccccn2)n1 | . | 6.3µM | . | 5µM | . | ?
COc1ccc(N(C)S(=O)(=O)c2cccc(C(=O)Nc3nc(C)cs3)c2)cc1 | . | / | . | / | . | ?
NC(=O)C1CCN(CC(=O)Nc2cc(S(=O)(=O)N3CCOCC3)ccc2N2CCCC2)CC1 | . | / | . | / | . | .
COc1ccccc1C(=O)NCCn1cc(SCC(=O)Nc2cc(C)on2)c2ccccc21 | . | ? | . | . | . | 23.1µM
CC1(C)CC(=O)C2=C(C1)NC1=C(C(=O)c3ccccc31)C2c1ccccc1 (stereo not given) | . | ? | . | . | . | 26µM
O=C1CCC(C(=O)N(Cc2ccco2)C2(C(=O)NC3CCCC3)CCCCC2)N1 (stereo not given) | . | . | . | . | . | .
O=C(NNC(=O)c1sccc1-n1cccc1)c1ccccc1 | . | . | . | . | . | .
CCn1c2ccccc2c2cc(/C=N/n3cn[nH]c3=S)ccc21 | . | 1.1µM | . | 7.1µM | . | .
Cc1ccc2c(c1)c(CC(=O)Nc1ccc(C)c(F)c1)c(C(=O)O)n2C | . | . | . | . | . | .
N#CC(=C=[N-])c1nc2ccccc2nc1-[n+]1cccc(NC(=O)c2ccccc2)c1 | . | 5.01µM! | . | ? | . | .
COc1ccccc1CCC(=O)Nc1ccc2c(c1)c(=O)n(C)n2Cc1cccc(C(F)(F)F)c1 | / | / | . | / | / | /
COc1ccc(/C=C2\SC(=S)N(CCCC(=O)N3CCCCC3CCO)C2=O)cc1 (stereo not given) | . | 2.24µM | . | 3.55µM | . | ?
CC(C)Sc1nnc2c3ccccc3n(C)c2n1 | . | / | . | / | / | /
S=c1[nH]nc(CSc2nc3ccccc3s2)n1Cc1ccccc1 | . | 4µM | . | . | . | .
CC12CCC(C/C1=N\N=C1\NC(=O)/C(=C\c3ccc(Cl)cc3)S1)C2(C)C (stereo not given) | . | ? | . | 10µM | ? | ?
CC1(C)CC(=O)c2cnc(NC3CC3)nc2C1 | . | . | . | .[10 µM] | . | .
Cc1ccc2c3c([nH]c2c1C)-c1nonc1CC3 | . | ? | 8.9µM | . | ? | ?
O=C(CCC1CCCCC1)Nc1ccc(S(=O)(=O)Nc2nccs2)cc1 | . | . | . | . | . | .
SMILES | Giardia killer | RORgamma inh | BRCA1 expr up | Gal4-VP16 FLuc | p53 reactivation | ELG1 DNA repair
CCOC(=O)c1c(C)oc(NC(=O)COc2ccc(Cl)cc2C)c1C#N | . | . | . | . | . | 21µM
CCOC(=O)c1cc2ccc3ccccc3c2oc1=O | . | . | . | . | . | .
CCN(CC(=O)N(CC(C)C)c1c(N)n(CC(C)C)c(=O)[nH]c1=O)Cc1nc2ccccc2c(=O)[nH]1 | . | 4µM | . | ? | . | .
O=C(Nc1nnc(-c2ccccc2)o1)NC1CCCCC1 | . | 2.5µM | . | 4.5µM | . | .
NC(=O)N/C=C1\CCCOC1=O | / | / | . | / | / | /
COc1cccc(OCc2cc(C(=O)N(C)C3CCCCC3)no2)c1 | / | / | 11µM | / | / | /
CC1=Nc2ccccc2/C1=C\c1nc(-c2ccc(F)cc2)oc1O | . | . | . | . | . | .
O=C(NNC(=O)c1csc(-c2cccs2)n1)c1ccc(Cl)cc1 | / | / | . | / | / | /
CCC(C)n1c(=S)[nH]c2ccccc2c1=O (stereo not given) | . | 0.89µM | . | 4.5µM | . | .
FC(F)(F)c1cnc(NNC(=S)Nc2ccccc2Cl)c(Cl)c1 | . | ? | . | 10µM | . | ?
OC(CNCC1COc2ccccc2O1)COc1ccccc1F (stereo not given) | . | . | . | . | . | .
